According to PubChem BioAssay (NCATS):
“And” between values parts separate entries of the source, which are not always exact repeats. Equal entries are not always repeated. Inconclusive results are not listed. A call without a number means that no potency is given here. The source made the active and inactive calls. Unless noted, calls come from the whole dose curve; as a rule, active = well fitted curve in the direction sought with a large enough effect; inconclusive = small, poorly fitted or top-dose-only effect, or another doubt; inactive = no such curve, though single readings can be large; an effect the other way counts as inactive or inconclusive.

What was measured:
[1] = molecular target: Thyroid hormone receptor beta (Homo sapiens) (UniProt P10828); test: qHTS assay for small molecule agonists of thyroid hormone receptor beta signaling (AID 588545; calls by dose curve)
Chain of Thyroid hormone receptor beta (Homo sapiens) (P10828 whole entry, looked up): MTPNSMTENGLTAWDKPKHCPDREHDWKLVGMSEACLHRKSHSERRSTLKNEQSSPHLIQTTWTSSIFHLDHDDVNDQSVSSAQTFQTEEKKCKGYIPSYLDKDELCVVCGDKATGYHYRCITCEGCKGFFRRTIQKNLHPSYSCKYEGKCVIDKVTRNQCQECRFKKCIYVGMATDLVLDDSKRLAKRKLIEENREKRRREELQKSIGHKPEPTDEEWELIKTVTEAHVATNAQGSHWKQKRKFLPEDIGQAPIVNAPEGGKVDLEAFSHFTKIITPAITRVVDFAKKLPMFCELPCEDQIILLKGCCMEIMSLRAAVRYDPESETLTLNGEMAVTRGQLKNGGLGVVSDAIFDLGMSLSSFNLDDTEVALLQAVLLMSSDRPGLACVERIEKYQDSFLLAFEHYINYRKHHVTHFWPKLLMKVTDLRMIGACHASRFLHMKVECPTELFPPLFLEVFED
Summary of the method: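 In this cell-based screen, titrated compounds act on HEK 293 cells held in medium with 2% charcoal/dextran FBS, NEAA and pyruvate for 18 hrs at 37 C. Responses are expressed relative to T3 (10 nM) as 100% and basal DMSO as 0%.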

[2] = qHTS assay for small molecule antagonists of retinoid X receptor alpha signaling (AID 588546; active = well fitted inhibition curve with a large enough effect in the signal ratio, with a control signal flat, not every such curve was filed as active; the % refers to the signal ratio;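 note: cells stimulated with 9-cis-retinoic acid as agonist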); details: HEK293T RXRa-UAS-bla, beta-lactamase ratio, antagonist mode; measured here: W530 green channel, cytotoxicity proxy
Summary of the method: (§1)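 Beta-lactamase reporter inhibition, read as CCF4 fluorescence ratio (ex 405, em 460/530 nm) after 2 h at RT. HEK293T UAS-bla cells, 2500/well, were stimulated with 9-cis-RA at 500 or 100 nM final alongside test compound for 18 h at 37 C.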

[3] = molecular target: Retinoic acid receptor RXR-alpha (Homo sapiens) (UniProt P19793); test: as above; details: HEK293T RXRa-UAS-bla, beta-lactamase ratio, antagonist mode
Chain of Retinoic acid receptor RXR-alpha (Homo sapiens) (P19793 whole entry, looked up): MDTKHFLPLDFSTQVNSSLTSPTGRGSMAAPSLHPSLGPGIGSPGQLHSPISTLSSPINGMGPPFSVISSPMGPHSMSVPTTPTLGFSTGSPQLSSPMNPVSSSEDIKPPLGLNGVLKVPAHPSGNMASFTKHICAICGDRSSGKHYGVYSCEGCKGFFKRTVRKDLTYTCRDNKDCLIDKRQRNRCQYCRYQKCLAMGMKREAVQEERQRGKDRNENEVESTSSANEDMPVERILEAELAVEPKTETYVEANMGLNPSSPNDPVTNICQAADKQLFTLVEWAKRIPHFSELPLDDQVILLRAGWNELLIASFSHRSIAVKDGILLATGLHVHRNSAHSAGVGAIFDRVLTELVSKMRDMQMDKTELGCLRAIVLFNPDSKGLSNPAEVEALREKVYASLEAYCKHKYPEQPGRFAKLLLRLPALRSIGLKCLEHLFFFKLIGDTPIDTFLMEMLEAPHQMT
Summary of the method: as §1

[4] = molecular target: Thyroid hormone receptor beta (Homo sapiens) (UniProt P10828); test: qHTS assay for small molecule antagonists of thyroid hormone receptor beta signaling (AID 588547; active = well fitted inhibition curve with a large enough effect in the signal ratio, with a control signal flat, not every such curve was filed as active; the % refers to the signal ratio;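 note: cells stimulated with 0.4 nM T3 agonist during compound exposure; series mostly up to about 77 µM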); details: TR-UAS-bla HEK293, beta-lactamase ratio, antagonist mode, 18 h
Summary of the method: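 TR-UAS-bla GripTite HEK293 cells in 2% charcoal/dextran FBS medium were preincubated 4 h at 37 C, given compound (0.59 nM to 92 uM) plus 0.4 nM T3 (final) for 18 h, then CCF4 for 2 h at RT; Hill fit gave IC50.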

[5] = molecular target: Voltage-gated inwardly rectifying potassium channel KCNH2 (Homo sapiens) (UniProt Q12809); test: qHTS Assay for Small Molecule Inhibitors of the Human hERG Channel Activity (AID 588834);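 note: top concentration of the series differs between compounds; lower thallium flux fluorescence means stronger hERG block; nearly all actives have a fitted effect of over 50% in size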
Chain of Voltage-gated inwardly rectifying potassium channel KCNH2 (Homo sapiens) (Q12809 whole entry, looked up): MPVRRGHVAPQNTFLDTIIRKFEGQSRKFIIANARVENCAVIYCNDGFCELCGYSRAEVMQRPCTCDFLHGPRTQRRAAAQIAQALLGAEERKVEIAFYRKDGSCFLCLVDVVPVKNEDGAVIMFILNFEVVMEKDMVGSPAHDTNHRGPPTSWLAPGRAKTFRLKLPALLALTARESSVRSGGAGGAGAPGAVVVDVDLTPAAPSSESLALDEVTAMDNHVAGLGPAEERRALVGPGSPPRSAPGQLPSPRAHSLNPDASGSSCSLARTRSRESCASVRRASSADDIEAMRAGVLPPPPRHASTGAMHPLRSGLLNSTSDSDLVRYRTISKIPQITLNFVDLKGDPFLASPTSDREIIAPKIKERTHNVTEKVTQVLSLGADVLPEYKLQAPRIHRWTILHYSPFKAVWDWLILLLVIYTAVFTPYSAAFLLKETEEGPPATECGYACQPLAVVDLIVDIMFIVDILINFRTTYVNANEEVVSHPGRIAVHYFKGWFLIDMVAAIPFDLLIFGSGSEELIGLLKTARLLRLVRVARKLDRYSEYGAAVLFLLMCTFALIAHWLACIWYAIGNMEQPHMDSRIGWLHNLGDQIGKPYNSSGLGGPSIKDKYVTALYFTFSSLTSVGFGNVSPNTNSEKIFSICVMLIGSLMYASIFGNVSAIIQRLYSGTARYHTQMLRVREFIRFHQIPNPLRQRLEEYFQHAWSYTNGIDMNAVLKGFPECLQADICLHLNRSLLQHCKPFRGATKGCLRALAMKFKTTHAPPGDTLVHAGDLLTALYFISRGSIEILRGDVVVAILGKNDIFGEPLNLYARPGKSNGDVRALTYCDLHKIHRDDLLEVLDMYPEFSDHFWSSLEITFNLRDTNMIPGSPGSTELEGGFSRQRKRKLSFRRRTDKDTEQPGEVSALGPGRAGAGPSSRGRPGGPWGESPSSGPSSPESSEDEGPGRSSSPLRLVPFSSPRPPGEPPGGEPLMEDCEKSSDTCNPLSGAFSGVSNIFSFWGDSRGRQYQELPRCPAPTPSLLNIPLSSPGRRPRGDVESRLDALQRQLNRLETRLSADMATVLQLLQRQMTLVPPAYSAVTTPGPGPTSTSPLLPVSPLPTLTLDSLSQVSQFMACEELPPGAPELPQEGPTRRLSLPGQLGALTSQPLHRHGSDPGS
Summary of the method: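 Kinetic FDSS fluorescence; U2OS + hERG BacMam (~100 virus particles/cell); FluxOR Tl+ flux; ~10 min cpd; AC50 (Hill).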

[6] = molecular target: Luciferin 4-monooxygenase (Photinus pyralis) (UniProt P08659); test: Biochemical firefly luciferase enzyme assay for NPC (AID 624030);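 note: purified P. pyralis luciferase at 10 nM with luciferin and ATP substrate; series mostly up to about 59 µM; nearly all actives have a fitted effect of over 70% in size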
Chain of Luciferin 4-monooxygenase (Photinus pyralis) (P08659 whole entry, looked up): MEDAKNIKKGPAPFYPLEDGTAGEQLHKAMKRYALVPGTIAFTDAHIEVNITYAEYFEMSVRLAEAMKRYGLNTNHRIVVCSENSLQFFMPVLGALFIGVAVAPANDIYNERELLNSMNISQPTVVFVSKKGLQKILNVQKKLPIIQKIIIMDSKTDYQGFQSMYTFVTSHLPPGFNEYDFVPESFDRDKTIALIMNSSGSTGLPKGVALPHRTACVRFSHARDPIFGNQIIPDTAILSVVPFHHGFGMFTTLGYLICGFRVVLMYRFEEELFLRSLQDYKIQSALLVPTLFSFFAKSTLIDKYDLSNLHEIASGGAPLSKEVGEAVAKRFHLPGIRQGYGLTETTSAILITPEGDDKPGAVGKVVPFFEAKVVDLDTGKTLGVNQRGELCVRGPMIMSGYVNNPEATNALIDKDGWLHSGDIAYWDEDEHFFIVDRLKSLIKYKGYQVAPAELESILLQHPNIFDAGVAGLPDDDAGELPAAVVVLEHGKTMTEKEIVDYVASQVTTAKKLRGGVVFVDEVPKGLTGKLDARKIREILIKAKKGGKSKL
Summary of the method: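 Counter-screen for direct inhibition of the luciferase enzyme by approved-drug library compounds, run at 10 nM enzyme in 50 mM Tris acetate (final). Luminescence was read within 5 min of enzyme-buffer addition and normalized to PTC124 versus DMSO (0%).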

[7] = S16 Schwann cell PMP22 intronic element firefly luciferase assay (AID 624032); note: series mostly up to about 58 µM; nearly all actives have a fitted effect of over 30% in size
Summary of the method: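 Rat S16 Schwann cells stably carrying a PMP22 intronic element-driven Fluc reporter were seeded overnight, then exposed to compounds for 24 h at 37 °C. Luminescence was normalized to PTC124 (positive control) and DMSO (0% activity).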

[8] = S16 Schwann cell PMP22 intronic element beta-lactamase assay (AID 624044; calls by dose curve; note: nearly all actives have a fitted effect of over 15% in size)
Summary of the method: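 Rat S16 Schwann cells with beta-Lac driven by a PMP22 intronic element, compound-treated 24 h at 37 °C. LiveBLAzer FRET B/G read: 460 nm normalized to potassium clavulanate vs DMSO; 535 nm FRET as viability; concentration-effect curves classified.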

[9] = qHTS assay for small molecule agonists of the antioxidant response element (ARE) signaling pathway (AID 651741; active = well fitted activation curve with a large enough effect in the signal ratio; the % refers to the signal ratio; note: potency is the fitted concentration of half-maximal effect)
Summary of the method: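 ARE-bla HepG2 cells (beta-lactamase reporter under ARE control) were plated at 2,000 cells/well, preincubated 5 h at 37 C/5% CO2, then treated with DMSO-dissolved compounds for 16 h at 37 C; LiveBLAzer B/G FRET substrate added, fluorescence read after 2 h at room temperature.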

[10] = qHTS assay for small molecule activators of the nuclear factor-kappa B (NF-kB) signaling pathway (AID 651749; active = well fitted activation curve with a large enough effect in the signal ratio; the % refers to the signal ratio; note: series mostly up to about 77 µM); details: NF-kB-bla ME-180 cells, beta-lactamase FRET ratio, 16 h; stronger effect = higher value
Summary of the method: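 ME-180 cells stably carrying a beta-lactamase reporter under an NF-kB response element were exposed to compound or DMSO vehicle for 16 hr at 37C, 5% CO2. Pathway activation was read by FRET, since reporter expression disrupts FRET.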

[11] = qHTS assay for small molecule disruptors of the mitochondrial membrane potential - 1 hr assay (AID 651754; calls by dose curve; note: nearly all actives have a fitted effect of over 35% in size)
Summary of the method: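 Steps: seed HepG2 cells and let attach overnight; pin-transfer compound or vehicle; incubate 1 hr at 37C; add Mito-MPS dye for 30 min; read two-channel fluorescence for monomer and aggregate forms.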

[12] = qHTS assay for small molecule disruptors of the mitochondrial membrane potential - 5 hr assay (AID 651755; calls by dose curve; note: nearly all actives have a fitted effect of over 40% in size)
Summary of the method: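 HepG2 cells, attached overnight at 37C, were exposed to compound or DMSO for 5 hr at 37C, 5% CO2. Mito-MPS dye was then added for 30 min, and fluorescence read at 490/535 nm (monomers) and 540/590 nm (aggregates).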

[13] = molecular target: Tumor necrosis factor (Homo sapiens) (UniProt P01375); test: qHTS assay to identify small molecules that stimulate Tumor Necrosis Factor-alpha (TNF-alpha) secretion (AID 651757; active = well fitted curve in the direction sought with a large enough effect in the signal ratio; the % refers to the signal ratio)
Chain of Tumor necrosis factor (Homo sapiens) (P01375 whole entry, looked up): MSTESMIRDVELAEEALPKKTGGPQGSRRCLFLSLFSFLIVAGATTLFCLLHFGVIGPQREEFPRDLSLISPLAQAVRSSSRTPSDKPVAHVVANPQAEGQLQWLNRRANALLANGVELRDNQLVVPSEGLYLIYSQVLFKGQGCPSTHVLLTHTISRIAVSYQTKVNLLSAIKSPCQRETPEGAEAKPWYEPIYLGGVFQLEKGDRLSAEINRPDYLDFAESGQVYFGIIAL
Summary of the method: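 Secreted TNF-alpha from compound-treated THP-1 cells (17 hrs, 37 C) was quantified with a homogeneous time-resolved fluorescence antibody assay.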

[14] = qHTS assay for environmental chemicals that activate the Aryl hydrocarbon Receptor (AhR) signaling pathway (AID 651777); details: 1A2-DRE human hepatoma cells, luciferase, 24 h; stronger effect = higher value; note: nearly all actives have a fitted effect of over 15% in size
Summary of the method: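 Human hepatoma 1A2-DRE cells stably carrying a DRE/CYP1A2 promoter–luciferase reporter, 1,200 cells/well, exposed to compound 24 hr at 37 C. Luciferase read by One-Glo luminescence after 30 min at room temperature; increased signal marks AhR activation.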

[15] = molecular target: Peroxisome proliferator-activated receptor alpha (Homo sapiens) (UniProt Q07869); test: qHTS assay for small molecule agonists of the peroxisome proliferator-activated receptor alpha (PPARalpha) signaling pathway (AID 651778); details: PathHunter PPARalpha complementation, chemiluminescence, 6 h; stronger effect = higher value
Chain of Peroxisome proliferator-activated receptor alpha (Homo sapiens) (Q07869 whole entry, looked up): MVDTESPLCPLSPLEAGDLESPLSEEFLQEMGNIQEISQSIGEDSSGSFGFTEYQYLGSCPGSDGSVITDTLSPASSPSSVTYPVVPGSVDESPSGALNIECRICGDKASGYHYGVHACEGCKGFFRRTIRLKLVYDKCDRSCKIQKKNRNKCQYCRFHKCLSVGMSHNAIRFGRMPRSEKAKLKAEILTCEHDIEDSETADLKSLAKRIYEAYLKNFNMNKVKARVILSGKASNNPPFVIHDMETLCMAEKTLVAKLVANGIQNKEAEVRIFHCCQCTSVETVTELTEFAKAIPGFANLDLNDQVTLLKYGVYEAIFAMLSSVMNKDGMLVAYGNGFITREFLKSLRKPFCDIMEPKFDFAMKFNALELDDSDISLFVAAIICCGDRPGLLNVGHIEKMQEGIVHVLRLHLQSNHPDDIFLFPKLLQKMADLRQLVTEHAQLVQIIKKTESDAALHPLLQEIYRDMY
Summary of the method: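 Cells plated at 2,000/well and held overnight at 37 C, 5% CO2, then compound added by pin tool for 6 hr; after PathHunter detection reagent and 60 min at room temperature, chemiluminescence from enzyme complementation was read.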

[16] = qHTS assay for small molecule agonists of the antioxidant response element (ARE) signaling pathway measured by Nrf2-dependant transcriptional activity (AID 720636; active = well fitted curve in the direction sought with a large enough effect in the repeat runs; an effect the other way counts as inactive or inconclusive)
Summary of the method: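 ARE-luc HepG2 cells carrying an Nrf2-responsive luciferase reporter, in medium with 1% dialyzed FBS, exposed to compound for 16 hr at 37 C, 5% CO2. Luminescence read 30 min after ONE-Glo addition.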

[17] = S16 Schwann cell viability assay (CellTiter-Glo assay) (AID 624031);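 note: cellular ATP luminescence as a viability measure; series mostly up to about 58 µM; nearly all actives have a fitted effect of over 70% in size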
Summary of the method: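 Native S16 rat Schwann cells, 500-750 cells/well in DMEM with 10% FBS, dosed with compound after overnight culture and incubated 24h at 37 degree Celsius/5% CO2. Viability by CellTiter-Glo luminescence; % activity normalized to no-cell wells and DMSO-treated cells.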

[18] = qHTS assay to identify small molecules that stimulate interleukin-8 (IL-8) secretion (AID 651758; active = well fitted activation curve with a large enough effect in the signal ratio; the % refers to the signal ratio)
Summary of the method: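 THP-1, 2000 cells/well; cpd 16 h, 37 C; add cryptate + XL665 anti-IL-8 Abs; RT 1-3 h; TR-FRET read.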

[19] = qHTS assay for small molecule activators of the p53 signaling pathway (AID 651743; active = well fitted activation curve with a large enough effect in the signal ratio, not every such curve was filed as active; the % refers to the signal ratio; note: series mostly up to about 92 µM); details: HCT-116 p53RE-bla, beta-lactamase FRET ratio, 16 h; stronger effect = higher value
Summary of the method: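 p53RE-bla HCT-116 cells with a stably integrated beta-lactamase reporter under p53 response elements were plated, rested 5 hours at 37 C/5% CO2, then exposed to compounds in DMSO for 16 hours at 37 C. LiveBLAzer B/G FRET substrate was read after 2 hours at room temperature.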

| Structure (SMILES) | outcome [1] | max response [2] | max response [3] | activity change % (negative = inhibition) [4] | Potency [5] | Potency [6] | Potency [7] | outcome [8] | Potency [9] | activation [10] | Potency [11] | Potency [12] | outcome [13] | activation [14] | max response [15] | outcome [16] | outcome [17] | outcome [18] | activation [19] |
| --- | --- | --- | --- | --- | --- | --- | --- | --- | --- | --- | --- | --- | --- | --- | --- | --- | --- | --- | --- |
| Cc1c(N(C)C)c(=O)n(-c2ccccc2)n1C | inactive | -6.41% and -1.97% | -3.15% (inactive) and -4.34% (inactive) | -16.1% (inactive) and 15.3% (inactive) | inactive | inactive | inactive | inactive | inactive | 1.01% (inactive) and 2.73% (inactive) | inactive | inactive | inactive | -1.03% (inactive) and 1.07% (inactive) | -3.72% (inactive) and 2.35% (inactive) | inactive |  |  |  |
| CCN(CC)C(=O)c1cccc(C)c1 |  | -0.756% and -2.65% | 0.203% (inactive) and -8.17% (inactive) | -13.1% (inactive) | inactive | inactive |  | inactive | inactive |  |  | inactive | inactive | -1.83% (inactive) and 2% (inactive) | -2.42% (inactive) and -0.716% (inactive) | inactive | inactive | inactive |  |
| Cc1cccc(Nc2ccccc2C(=O)O)c1C | inactive |  |  |  | inactive |  | inactive |  | 61.1 µM (active) |  |  |  |  | 2.22% (inactive) |  | inactive | inactive |  |  |
| COC(=O)c1ccc(O)cc1 | inactive | -19.3% | -10.5% (inactive) | -5.41% (inactive) | inactive | inactive | inactive |  | 19.3 µM (active) | -2.57% (inactive) |  |  |  | 7.25% (inactive) | -1.49% (inactive) |  |  |  |  |
| CCCC(O)C(CC)CO (stereo not drawn) | inactive | -4.1% | 8.72% (inactive) | 10.7% (inactive) | inactive | inactive | inactive |  | inactive | 0.969% (inactive) |  |  | inactive | 0.804% (inactive) | -4.25% (inactive) | inactive | inactive | inactive | 1.06% (inactive) |
| O=C(OOC(=O)c1ccccc1)c1ccccc1 | inactive | -16.7% | 10.6% (inactive) |  | inactive | inactive | inactive |  | inactive |  |  |  |  | 2.82% (inactive) | -3.46% (inactive) | inactive | inactive |  | -0.427% (inactive) |
| Nc1ccc(S(=O)(=O)c2ccc(N)cc2)cc1 | inactive | -11.9% | -26.2% (inactive) | -17.4% (inactive) and -7.69% (inactive) | inactive | inactive | inactive | inactive | inactive | 2.3% (inactive) and -6.03% (inactive) | inactive | inactive |  | -1.52% (inactive) and 0.0487% (inactive) | -8.33% (inactive) and -0.873% (inactive) | inactive |  |  | -4.8% (inactive) and 0.655% (inactive) |
| CC(C)=CCC[C@@](C)(O)[C@H]1CC=C(C)CC1 |  |  |  |  | inactive |  |  |  |  |  |  |  |  |  |  |  |  |  |  |
